Results on seven molecules are retold here after PubChem BioAssay (Tox21).

Molecules are shown by their SMILES. Unmarked numbers belong to inactive results. Results filed as inconclusive are left out. The source made the active and inactive calls. Unless noted, calls come from the whole dose curve.

Experiment [1] in a line: Nuclear factor erythroid 2-related factor 2/antioxidant responsive element (Nrf2/ARE) small molecule agonists: qHTS cell viability counter screen in human keratinocytes (AID 1919968; active = well fitted curve in the direction sought with a large enough effect in the repeat runs; an effect the other way counts as inactive or inconclusive; note: nearly all actives have a fitted effect of over 55% in size). Put shortly: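 Stably transfected HaCaT (KeratinoSens), 1,500/well. Test agents in DMSO were applied for 23 h, 37 C/5% CO2. CellTiter-Fluor was incubated 1 h before the fluorescence read.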
On the technique in general: In qHTS, concentration-response curves come from the screen itself.

A short description of experiment [2]: Nuclear factor erythroid 2-related factor 2/antioxidant responsive element (Nrf2/ARE) small molecule agonists: luciferase reporter gene qHTS assay in human keratinocytes (AID 1919969). Note: nearly all actives have a fitted effect of over 35% in size. Note: potency is the fitted concentration of half-maximal effect. A general note: A reporter such as luciferase makes a cellular process visible.
The target in experiment [3] is Gonadotropin-releasing hormone receptor (Homo sapiens) (UniProt P30968). Put plainly: Human gonadotropin-releasing hormone receptor (GnRHR) small molecule agonists, calcium flux assay in GnRHR-HEK293 cells (AID 1920063). Note: nearly all actives have a fitted effect of over 35% in size. Put shortly:
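Stable human GnRHR HEK293 line. 18 h plating, then calcium dye for 1 h at 37 C. Agonist-mode compound addition from DMSO stocks; fluorescence monitored 3 min.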

Experiment [4] addresses KiSS-1 receptor (Homo sapiens) (UniProt Q969F8). Put plainly: Human kisspeptin (KISS1R) small molecule agonists, calcium flux assay in KISS1R-HEK293 cells (AID 1920064; active = well fitted curve in the direction sought with a large enough effect in the repeat runs; an effect the other way counts as inactive or inconclusive). Put shortly: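 After overnight (18 h) culture at 37 C/5% CO2, human KISS1R-HEK293 cells received calcium dye for 1 h, then test compound; emission at 540 nm (excitation 480 nm) was tracked for 3 min.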
Experiment [5] in a line: G protein-coupled receptor (GPCR) small molecule agonists, calcium flux assay: HEK293 wild type cell line counter screen (AID 1920065). Put shortly:
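Following 18 h incubation at 37 C/5% CO2, plates got calcium dye for 1 h; compounds, ATP or DMSO were then pinned in and fluorescence followed kinetically (480/540 nm).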

Experiment [6] can be described thus: p53 small molecule agonists, cell-based qHTS assay with human liver microsomes: qHTS cell viability counter screen (AID 1963579). Note: nearly all actives have a fitted effect of over 45% in size. Put shortly: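 Luminescent CellTiter-Glo read-out, 30 min at room temperature, gauged cytotoxicity in p53RE-bla cells exposed 16 h at 37 C to DMSO-dissolved compounds with metabolic activation by human liver microsomes and NADPH, each 0.5 mg/mL final.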

Experiment [7] can be described thus: p53 small molecule agonists, cell-based qHTS assay with rat liver microsomes: qHTS cell viability counter screen (AID 1963580). Note: nearly all actives have a fitted effect of over 45% in size. Put shortly: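 Cytotoxicity counter screen: intracellular ATP read by CellTiter-Glo luminescence in the p53 reporter wells. HCT-116 p53RE-bla cells were treated for 16 h at 37 C alongside rat liver microsomes and NADPH, each 0.5 mg/mL final.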

The nature of experiment [8]: p53 small molecule agonists, cell-based qHTS assay: qHTS cell viability counter screen (AID 1963581). Note: nearly all actives have a fitted effect of over 45% in size. Put shortly: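 qHTS counter screen: 16 h compound exposure at 37 C of p53RE-bla HCT-116 cells (4,000 per well, seeded 5 h prior), cell viability by ATP luminescence.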
Experiment [9] concerns the target 5-hydroxytryptamine receptor 2A (Homo sapiens) (UniProt P28223). Nature of the experiment: 5-hydroxytryptamine receptor 2A (HTR2A) small molecule antagonists, cell-based qHTS assay (AID 1963586). Note: nearly all actives have a fitted effect of over 45% in size. Put shortly: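 CHO cells stably expressing human HTR2A were plated for 18 h at 37 C, then loaded with calcium dye for 1 h. Compounds were preincubated 5 min at room temperature before DOI (4 nM solution) was added. Kinetic fluorescence was read for 3 min.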

The target is the same in experiment [10]. Put plainly: 5-hydroxytryptamine receptor 2A (HTR2A) small molecule agonists, cell-based qHTS assay (AID 1963587). Note: nearly all actives have a fitted effect of over 30% in size. Put shortly: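 Kinetic calcium-flux fluorescence (2 min, 1 sec intervals) after compound addition in agonist mode. HTR2A-CHO cells were cultured 18 h, then dye-loaded 1 h at 37 C.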
The target of experiment [11] is Muscarinic acetylcholine receptor M1 (Homo sapiens) (UniProt P11229). Put plainly: Cholinergic receptor muscarinic 1 (CHRM1) small molecule antagonists, cell-based qHTS assay (AID 1963588). Note: nearly all actives have a fitted effect of over 40% in size. Put shortly: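 Compounds were tested at 15 concentrations in three independent runs. Dye-loaded CHRM1-CHO cells were exposed 5 min at room temperature before stimulation by acetylcholine added at 50nM. Intracellular calcium was read kinetically on FDSS for 3 min.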

The target is the same in experiment [12]. Nature of the experiment: Cholinergic receptor muscarinic 1 (CHRM1) small molecule agonists, cell-based qHTS assay (AID 1963589). Note: nearly all actives have a fitted effect of over 35% in size. Put shortly:
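Kinetic fluorescence (1 s intervals) of calcium-sensitive dye in human M1 CHO cells after compound addition; cells pre-incubated 18 h at 37 C/5% CO2 and dye-loaded 1 h.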

Experiment [13] is described as follows: cAMP Responsive Elements (CRE) small molecule agonists, cell-based qHTS assay (AID 1963590). Put shortly: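 Test agents in DMSO were incubated 3 h at 37 C/5% CO2 with CRE-bla HEK 293T cells seeded 18 h earlier; LiveBLAzer B/G FRET substrate was added and read after 2 h at room temperature.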
Experiment [14] is described as follows: cAMP Responsive Elements (CRE) small molecule antagonists, cell-based qHTS assay (AID 1963591; active = well fitted inhibition curve with a large enough effect in the signal ratio in the repeat runs, not every such curve was filed as active; the % refers to the signal ratio). Put shortly:
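Reporter line CRE-bla HEK 293T in dialyzed-FBS DMEM; cells preincubated 18 h, treated 3 h with compound plus NKH477 (0.25 uM final); LiveBLAzer FRET, 2 h RT.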

Experiment [15] concerns the target Beta-2 adrenergic receptor (Homo sapiens) (UniProt P07550). Put plainly: Adrenergic beta2 receptor (ADRB2) small molecule antagonists, cell-based qHTS assay (AID 1963592). Note: series mostly up to about 92 µM; nearly all actives have a fitted effect of over 50% in size. Put shortly: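 Assay format: CHO-ADRB2 cells, 18-20hr seeding at 37C/5% CO2, then compound plus 1nM isoproterenol agonist mix for 0.5hr RT. Homogeneous time-resolved fluorescence cAMP detection after 1hr, expressed as 665/615 nm ratio.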

Experiment [16] concerns the target D(2) dopamine receptor (Homo sapiens) (UniProt P14416). Put plainly: Dopamine D2 receptor (DRD2) small molecule agonists, cell-based qHTS assay (AID 1963594). Note: nearly all actives have a fitted effect of over 35% in size. Put shortly: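 cAMP accumulation in DRD2-HEK293 cells measured by HTRF after 1 h detection; compounds added 10 min before NKH477 (200nM […]) forskolin-analogue stimulation, 30 min at room temperature, with Ro20-1724 present at 0.1 mM final.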

Experiment [17] has the same target. Put plainly: Dopamine D2 receptor (DRD2) small molecule antagonists, cell-based qHTS assay (AID 1963595; active = well fitted inhibition curve with a large enough effect in the signal ratio in the repeat runs, with a control signal flat; the % refers to the signal ratio). Put shortly: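 Readout: HTRF cAMP, cAMP-d2 competing with cellular cAMP for anti-cAMP cryptate, read after 1 h. Cells: DRD2-HEK293. Conditions: 0.1 mM Ro20-1724, 12 nM quinpirole, 200 nM NKH477, 30 min RT.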

Chain of D(2) dopamine receptor (Homo sapiens) (P14416 whole entry, looked up): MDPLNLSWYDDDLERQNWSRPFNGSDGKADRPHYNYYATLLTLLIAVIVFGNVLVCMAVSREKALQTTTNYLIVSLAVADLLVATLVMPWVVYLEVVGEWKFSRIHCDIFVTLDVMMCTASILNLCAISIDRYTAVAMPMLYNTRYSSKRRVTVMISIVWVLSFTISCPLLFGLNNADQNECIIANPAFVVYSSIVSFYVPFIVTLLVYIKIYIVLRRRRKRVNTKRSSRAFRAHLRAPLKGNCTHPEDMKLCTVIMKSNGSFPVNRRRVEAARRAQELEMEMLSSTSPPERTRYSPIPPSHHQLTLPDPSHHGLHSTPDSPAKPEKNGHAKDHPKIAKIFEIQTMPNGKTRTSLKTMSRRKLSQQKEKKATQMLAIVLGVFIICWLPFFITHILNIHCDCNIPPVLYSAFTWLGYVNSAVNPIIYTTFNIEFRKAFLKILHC
Chain of KiSS-1 receptor (Homo sapiens) (Q969F8 whole entry, looked up): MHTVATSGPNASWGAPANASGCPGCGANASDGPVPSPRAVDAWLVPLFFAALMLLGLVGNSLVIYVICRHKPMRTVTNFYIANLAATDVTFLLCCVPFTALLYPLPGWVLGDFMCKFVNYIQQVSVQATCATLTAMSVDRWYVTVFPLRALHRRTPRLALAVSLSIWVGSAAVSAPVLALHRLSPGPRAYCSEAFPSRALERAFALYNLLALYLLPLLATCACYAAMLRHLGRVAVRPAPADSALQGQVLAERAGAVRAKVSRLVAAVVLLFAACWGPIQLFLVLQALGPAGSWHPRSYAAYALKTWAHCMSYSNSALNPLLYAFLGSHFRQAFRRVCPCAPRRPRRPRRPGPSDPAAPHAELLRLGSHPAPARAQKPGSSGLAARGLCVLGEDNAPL
Chain of Muscarinic acetylcholine receptor M1 (Homo sapiens) (P11229 whole entry, looked up): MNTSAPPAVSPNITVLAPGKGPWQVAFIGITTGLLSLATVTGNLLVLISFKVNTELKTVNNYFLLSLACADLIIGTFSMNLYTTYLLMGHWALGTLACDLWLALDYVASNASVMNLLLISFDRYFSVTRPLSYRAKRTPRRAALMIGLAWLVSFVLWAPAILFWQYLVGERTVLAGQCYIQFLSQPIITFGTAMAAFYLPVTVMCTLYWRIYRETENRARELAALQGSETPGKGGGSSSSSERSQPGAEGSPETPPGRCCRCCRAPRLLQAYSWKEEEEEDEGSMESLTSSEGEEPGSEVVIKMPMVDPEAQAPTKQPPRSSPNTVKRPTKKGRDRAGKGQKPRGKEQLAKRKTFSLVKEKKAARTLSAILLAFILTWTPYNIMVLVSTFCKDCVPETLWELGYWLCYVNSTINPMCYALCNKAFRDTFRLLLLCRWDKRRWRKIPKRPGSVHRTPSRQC
Chain of Gonadotropin-releasing hormone receptor (Homo sapiens) (P30968 whole entry, looked up): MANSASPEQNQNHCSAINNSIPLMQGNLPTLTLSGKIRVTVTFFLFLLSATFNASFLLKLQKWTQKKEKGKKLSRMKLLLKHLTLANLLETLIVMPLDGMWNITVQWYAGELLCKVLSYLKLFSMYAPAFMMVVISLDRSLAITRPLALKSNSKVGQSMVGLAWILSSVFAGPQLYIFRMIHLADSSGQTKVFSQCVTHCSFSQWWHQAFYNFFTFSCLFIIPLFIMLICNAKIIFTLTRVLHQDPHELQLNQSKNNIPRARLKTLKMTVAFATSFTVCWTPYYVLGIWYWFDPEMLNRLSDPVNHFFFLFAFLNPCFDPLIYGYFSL
Chain of Beta-2 adrenergic receptor (Homo sapiens) (P07550 whole entry, looked up): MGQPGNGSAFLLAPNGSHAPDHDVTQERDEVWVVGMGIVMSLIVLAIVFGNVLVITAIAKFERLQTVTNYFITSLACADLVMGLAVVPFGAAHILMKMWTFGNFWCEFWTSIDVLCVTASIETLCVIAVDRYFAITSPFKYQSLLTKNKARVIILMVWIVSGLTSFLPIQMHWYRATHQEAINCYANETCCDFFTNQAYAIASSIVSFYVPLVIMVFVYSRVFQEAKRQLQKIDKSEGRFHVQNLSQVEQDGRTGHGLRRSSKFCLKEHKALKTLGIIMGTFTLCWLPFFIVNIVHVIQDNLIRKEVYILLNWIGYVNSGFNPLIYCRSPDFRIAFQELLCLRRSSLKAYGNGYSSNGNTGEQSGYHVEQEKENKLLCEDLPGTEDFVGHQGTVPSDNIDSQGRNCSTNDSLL
Chain of 5-hydroxytryptamine receptor 2A (Homo sapiens) (P28223 whole entry, looked up): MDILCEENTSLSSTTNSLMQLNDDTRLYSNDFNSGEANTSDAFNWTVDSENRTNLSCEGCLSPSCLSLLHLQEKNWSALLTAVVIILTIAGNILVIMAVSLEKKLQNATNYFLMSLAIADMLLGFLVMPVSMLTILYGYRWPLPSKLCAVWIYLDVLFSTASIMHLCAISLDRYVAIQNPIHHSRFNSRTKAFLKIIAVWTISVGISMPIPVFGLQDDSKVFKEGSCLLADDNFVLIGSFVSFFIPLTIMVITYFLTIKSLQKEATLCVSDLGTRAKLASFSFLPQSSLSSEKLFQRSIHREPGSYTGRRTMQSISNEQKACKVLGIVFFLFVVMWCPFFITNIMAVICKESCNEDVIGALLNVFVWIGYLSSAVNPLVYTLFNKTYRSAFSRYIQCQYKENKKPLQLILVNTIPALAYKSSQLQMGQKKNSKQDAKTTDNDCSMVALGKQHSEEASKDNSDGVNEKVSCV

With `Cc1ccc(C(=O)O)cc1[N+](=O)[O-]`, the Potency result in experiment [1], in experiment [2], in [3], in experiment [4], in experiment [5] and in [6] was “inactive” each time. Moreover, the Potency result in experiment [7], in experiment [8], in experiment [9], in [10], in experiment [11] and in experiment [12] was “inactive” in each case. The Potency entry in [13], in [14], in [15], in [16] and in experiment [17] was “inactive” in each case.
Turning to `C=CCOCC(O)CS(=O)(=O)O` (stereo not drawn), the Potency result in [1], in experiment [3], in experiment [4], in experiment [5], in experiment [6] and in experiment [7] was “inactive” in each case. Besides, the Potency entry in experiment [8], in [9], in experiment [10], in experiment [11], in [12] and in [13] was “inactive” in each case. Moreover, the Potency result in experiment [14], in [15] and in [17] was “inactive” in each case. Moreover, the Potency in experiment [2] was 0.196 µM (active).
`CC(=O)c1ccccc1[N+](=O)[O-]`: the Potency entry in [1], in experiment [2], in experiment [3], in experiment [4], in experiment [5] and in experiment [6] was “inactive” in each case. The Potency result in experiment [7], in [8], in experiment [9], in experiment [10], in [11] and in experiment [12] was “inactive” each time. For the same molecule, the Potency entry in experiment [13], in experiment [14], in experiment [15], in [16] and in [17] was “inactive” throughout.
`CC(C)CCCCCOC(=O)CCCCC(=O)OCCCCCC(C)C`: the Potency result in [1], in experiment [3], in [4], in experiment [5], in experiment [6] and in [7] was “inactive” each time. The Potency entry in experiment [8], in experiment [9], in [10], in experiment [11], in experiment [12] and in [13] was “inactive” each time. The Potency result in [14], in experiment [15], in experiment [16] and in experiment [17] was “inactive” in each case. Besides, in [2], the Potency was 48.6 µM (active).
For the molecule `CCC(C)N` (stereo not drawn), the Potency entry in [1], in experiment [2], in [3], in [4], in experiment [5] and in [6] was “inactive” each time. Further, the Potency entry in [7], in [8], in experiment [9], in experiment [10], in experiment [11] and in [12] was “inactive” throughout. Further, the Potency entry in experiment [13], in experiment [14], in [15], in experiment [16] and in experiment [17] was “inactive” throughout.
In the case of `COc1cc(OC)c2ccc(=O)oc2c1`, the Potency result in experiment [1], in experiment [2], in [3], in [4], in experiment [5] and in experiment [6] was “inactive” in each case. Also, the Potency entry in [7], in experiment [8], in experiment [9], in experiment [10], in experiment [11] and in experiment [12] was “inactive” in each case. In addition, the Potency entry in experiment [13], in [14], in experiment [15], in experiment [16] and in experiment [17] was “inactive” in each case.
Regarding `CCCCC(CC)COC(=O)c1ccccc1` (stereo not drawn), the Potency entry in experiment [1], in [2], in [3], in experiment [4], in experiment [5] and in experiment [6] was “inactive” in each case. For the same molecule, the Potency entry in experiment [7], in [8], in experiment [9], in experiment [10], in experiment [11] and in experiment [12] was “inactive” throughout. In addition, the Potency entry in experiment [13], in [14], in [15], in experiment [16] and in experiment [17] was “inactive” each time.
